# CYP2C19 act: increases human CYP2C19 enzyme activity; P33261; recombinant CYP2C19, luciferin-H EGE luminescence; stronger effect = higher value; 0 = fully inhibited enzyme, 1 = untreated enzyme; activation factor at 5 µM; 96,000 tested, under 10 active; AID 1025;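 active means activation factor of at least 2 at 5 µM in the primary screen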;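 further: 0 = wells with 2.5 mM tranylcypromine and 1 = vehicle-only wells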
# Cav32 inh: human Cav3.2 channel inhibition, primary screen | 100,000 compounds, 4% hits | O95180 | B-score at 10 µM | Cav3.2-expressing cells, Fluo-4 calcium fluorescence FDSS; stronger effect = lower value;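 active means single-dose well whose peak fluorescence ratio is a statistical outlier from its plate by either plate-standardised score or position-corrected B-score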
# CYP2C9 act: increases human cytochrome P450 2C9 activity | P11712 | recombinant CYP2C9, luciferin-H conversion, luminescence; stronger effect = higher value; factor 1 = untreated enzyme, 0 = blocked | activation factor at 5 µM | 96,000 compounds, 1.4% hits;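 active means activation factor of 2 or more for CYP2C9 at a 5 µM dose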;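 further: 0 = sulfaphenazole-blocked wells and 1 = vehicle-only wells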
# Target sequence (P11712 whole entry, looked up): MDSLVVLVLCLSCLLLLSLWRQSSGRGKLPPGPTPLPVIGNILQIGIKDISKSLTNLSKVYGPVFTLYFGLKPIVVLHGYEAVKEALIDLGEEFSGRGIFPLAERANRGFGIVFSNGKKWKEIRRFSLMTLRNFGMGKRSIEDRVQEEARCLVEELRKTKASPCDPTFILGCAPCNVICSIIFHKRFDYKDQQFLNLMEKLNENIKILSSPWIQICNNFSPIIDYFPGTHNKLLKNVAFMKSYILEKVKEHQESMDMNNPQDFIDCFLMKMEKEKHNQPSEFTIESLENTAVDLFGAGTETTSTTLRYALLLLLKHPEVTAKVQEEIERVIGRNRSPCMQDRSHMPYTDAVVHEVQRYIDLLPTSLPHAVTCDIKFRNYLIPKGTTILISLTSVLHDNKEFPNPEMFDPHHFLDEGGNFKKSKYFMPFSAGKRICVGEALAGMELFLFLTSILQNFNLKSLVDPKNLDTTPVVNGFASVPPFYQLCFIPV
# CYP2C19 inh: inhibitors of human CYP2C19 | P33261 | CYP2C19 Supersomes, luciferin-H EGE luminescence, 30 min | inhibition, % at 5 µM | 96,000 compounds, 21% hits | AID 778;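 active means CYP2C19 inhibition above a set limit at 5 µM in the primary screen, cut at about 50% in these data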;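 further: plate controls were negative control wells for no effect and 2.5 mM tranylcypromine positive control for full effect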
# CYP2C9 inhib: inhibitors of human CYP2C9. P11712. CYP2C9 Supersomes, luciferin-H conversion, luminescence. inhibition, % at 5 µM. 96,000 compounds, 20% hits;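 active means blocking of liver enzyme CYP2C9 beyond about 50% at 5 µM, limit read from the data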
# An asterisk follows results filed as active; · = not tested or not shown. In the library only some 27% were active in any assay of this set; here they are far more common.
SMILES,CYP2C19 act,Cav32 inh,CYP2C9 act,CYP2C19 inh,CYP2C9 inhib
Cc1cccc(N2CCN(S(=O)(=O)c3cnc[nH]3)CC2)c1C,0,·,0,98*,97*
Cc1ccc(-c2cc(C(=O)N3CCCc4ccccc43)c3ccccc3n2)cc1,0.3,-2,0.1,71*,93*
COC(=O)C(C)N(C(=O)c1ccc(C(=O)c2ccccc2)cc1)c1c(C)cccc1C (configuration not stated),0.1,-4.5*,0,94*,98*
CCOC(=O)Nc1nc(-c2ccccc2)c(C(=O)c2ccc(Cl)cc2)s1,0.3,-4,0.4,73*,64*
CCOc1ccc(NC(=O)CSCC(=O)O)cc1,0.9,-0.37,1,13,5
COC(=O)CN(c1cc(OC)ccc1OC)S(=O)(=O)c1ccc(OC)c(OC)c1,0,0.65,0.4,95*,63*
CC(=O)N(Cc1cc(=O)[nH]c2ccccc12)c1ccc(C)cc1,0.5,0.38,0.4,51*,64*
CC(C)n1c(SCC(=O)Nc2ccccc2N2CCOCC2)nc2c1c(=O)n(C)c(=O)n2C,·,-0.38,·,·,·
COc1cc(-c2nnn(CC#N)n2)ccc1OCc1ccccc1,0,-0.63,0.2,96*,76*
Cc1cccc(NC(=O)CCn2nc(C)cc2C)c1,0.3,·,2.6*,71*,-160
CCN(CCNC(=O)C1CCCN(S(=O)(=O)c2cnc[nH]2)C1)c1ccccc1 (configuration not stated),0.1,1.4,0.1,90*,95*
CCn1cc(C(C)NC(=O)COc2ccc(Cl)cc2C)c(C)n1 (configuration not stated),0.4,0.53,0.2,62*,82*
CCOC(=O)NC(NCCc1ccccc1)(C(F)(F)F)C(F)(F)F,0.4,0.058,0.5,63*,53*
COC(=O)CNC(=O)CN1C(=O)N(c2ccc(Cl)cc2)C(N(O)C(=O)Nc2ccc(Cl)cc2)C1(C)C (configuration not stated),0.7,-2.3,0.8,33,21
COc1ccc(Cn2nnnc2CN(Cc2cc3ccc(C)cc3[nH]c2=O)C2CCCC2)cc1,0.6,-0.045,0.8,39,18
COc1cccc(C(=O)Nc2ncc3c(n2)CC(C)CC3=O)c1 (configuration not stated),0.9,-0.46,0.8,5,22
CCOC(=O)c1cc(CC)sc1NC(=O)c1cc(OC)c(OC)c(OC)c1,0.9,-0.026,0.4,14,62*
O=C(CSCc1ccccc1)N1CCN(c2cccc(C(F)(F)F)c2)CC1,0.1,-4,0.1,86*,93*
COc1ccc(S(=O)(=O)Nc2ccc(NC(C)=O)cc2)cc1OC,0.1,0.14,0.3,95*,67*
COc1ccc(CCNC(=O)C2CCN(c3ccc(N4CCOCC4)nn3)CC2)c(OC)c1,0.6,1.8,0.8,41,23
CCCC(c1nnnn1C1CCCC1)N1CCN(c2ccccc2F)CC1 (configuration not stated),0.2,-4.3,0,80*,97*
O=C(CCc1ccccc1)NC(NC(=S)Nc1cccc(Cl)c1)C(Cl)(Cl)Cl (configuration not stated),·,-2.1,·,·,·
COCCN(CCOC)C(=O)CCn1c(=O)oc2ccccc21,·,-0.68,·,·,·
CC1(C)CC(=O)C=C(NCCN2CCN(C(=O)Nc3ccc(Cl)cc3)CC2)C1,0.9,0.32,1.1,7,-9
CC1=C(C(=O)N2CCCCC2)C2(CCC(C)CC2)OC1=O (configuration not stated),0.5,0.15,1,51*,-1
SMILES,CYP2C19 act,Cav32 inh,CYP2C9 act,CYP2C19 inh,CYP2C9 inhib
CCn1cc(C(=O)Nc2ccc(C(=O)N3CCCC3)cc2)c(=O)c2ccc(C)nc21,0.9,·,1,7,2
Cc1c(C(=O)Nc2ccc3c(c2)OCO3)sc2nc(-c3ccccc3)cn12,1,-0.44,0.6,1,41
CCOC(=O)C1=C(CS(=O)(=O)c2ccc(F)c(C)c2)NC(=O)NC1c1ccc(O)c(O)c1 (configuration not stated),0.3,0.084,0.9,69*,8
COc1ccc(-n2nc(C(=O)NCC(=O)NCc3ccco3)c3ccccc3c2=O)c(OC)c1,1.3,-0.37,0.3,-28,72*
COc1ccccc1C1C(C(N)=O)=C(C)Nc2nc(-c3ccccc3Cl)nn21 (configuration not stated),0.7,0.011,1.1,26,-8
CC(C)N(Cc1nc(-c2ccc(Cl)cc2)no1)C(=O)c1cccs1,0.2,-2.2,0.1,78*,89*
CCC(C)NC(=O)c1ccccc1NC(=O)COc1ccc(OC)cc1 (configuration not stated),0.5,-0.91,0.3,51*,73*
O=C(Nc1ccccc1)OCC1CCCN2CCCCC12 (configuration not stated),1.1,-0.084,1.4,-11,-39
Cc1c(NC(=O)C(C)OC(=O)CC2Sc3ccccc3NC2=O)c(=O)n(-c2ccccc2)n1C (configuration not stated),1,0.38,0.5,1,48
COc1ccc(-c2n[nH]c3c2C(c2ccc(OC)c(OC)c2)N(c2ccccc2)C3=O)cc1 (configuration not stated),0.7,-5.6*,0.6,34,43
CCOC(=O)CN1C(=O)C(O)(CC(=O)c2ccco2)c2ccccc21 (configuration not stated),0.8,0.52,1.1,20,-9
COC(=O)Nc1ccc2c(c1)OCO2,·,-0.4,·,·,·
CN(C)/C=N/c1cc(=O)[nH]c(=O)n1C,·,0.015,·,·,·
O=C(Nc1ccccc1)C1=C[C@H](C2CC2)C[C@H](OCCCCO)O1,·,1.4,·,·,·
COc1ccc(S(=O)(=O)Nc2nc3n(n2)C(c2ccc(Cl)cc2)CC(=O)N3)cc1 (configuration not stated),1.2,·,0.8,-19,20
COc1ccccc1C1C2C(=O)N(c3ccccc3)C(=O)C2ON1c1ccccc1 (configuration not stated),0.2,-0.91,0.1,77*,86*
Cc1ccc(NC(=O)C2CCCN(S(=O)(=O)c3ccc4c(c3)oc(=O)n4C)C2)nc1 (configuration not stated),0.5,-0.046,0.8,48,23
Cc1ccc(SCCNC(=O)c2ccccc2)cc1,0.6,-0.45,0.8,37,23
CCCCC(=O)Nc1c(C)cc(C)cc1Cl,0.7,1.3,0.9,26,13
N#CC1(c2ccccc2)CCCN1C(=O)c1ccc(Br)o1 (configuration not stated),0.7,-0.14,0.8,29,17
Cc1ccc(C)c(NC(=S)NC(NC(=O)Cc2cccc3ccccc23)C(Cl)(Cl)Cl)c1 (configuration not stated),1,-0.014,0.9,2,13
CCN(CCCNC(=O)C1CCC(=O)N1Cc1ccc(C)cc1)c1cccc(C)c1 (configuration not stated),0.6,-3.4*,0.9,43,10
Cc1ccc(C(=O)CCC(=O)Nc2cccnc2)cc1C,0.9,0.35,0.9,14,6
CCN(c1ccccc1)S(=O)(=O)c1ccc(OC)c(OC)c1,0.4,0.51,1.1,56*,-11
O=C(c1cccs1)N(Cc1ccco1)c1nc(-c2ccc(F)cc2)cs1,·,-0.92,·,·,·
Cc1ccc2cc(C(c3nnnn3Cc3ccccc3)N3CCN(c4ccccc4)CC3)c(=O)[nH]c2c1 (configuration not stated),0.8,·,0.7,23,30
COc1ccc(Nc2nc(N)nc(CN3CCN(c4ccccn4)CC3)n2)cc1,1,·,1.1,1,-7
Cc1ccccc1C(=O)N1CCC(C(=O)Nc2ccc3c(c2)OCCO3)CC1,1,-0.26,1.2,4,-21
O=C(Cn1nnc(-c2ccc(Cl)cc2)n1)NCC1CCCCC1,0.5,-0.19,0.7,45,33

# Bioassay records (PubChem)
